Test systems include HCT-15 colon; HT29 colon; SNB-75 CNS; SNB-19 CNS; U251 CNS; PC-3 prostate; SK-MEL-5 melanoma; UACC-62 melanoma; LOX IMVI melanoma; SK-MEL-28 melanoma; SK-MEL-2 melanoma; SN12C renal; UO-31 renal; TK-10 renal; ACHN renal; CAKI-1 renal; CCRF-CEM leukemia; MOLT-4 leukemia; A498 renal; EKVX NSCLC.
What all share (experiment): NCI-60 one-dose screen, 48 h (100 = growth as untreated, 0 = no growth, -100 = all killed)
Conditions in all cases: 10 µM unless noted

The panel holds about 83,000 compounds, 20% with a hit somewhere; the sample as a whole holds those more often.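 Compound tested at a single concentration for 48 hours in 96-well plates; a percent growth value below 10 was scored as active.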 A number with no mark means an inactive call. Calls of active or inactive are those of the source.

For the molecule `COc1ccc(/C=N/NC(=O)c2cnn(CC(O)Cc3ccccc3)c2N)cc1OC1CCCC1` (configuration not stated), the growth in the experiment with HCT-15 colon was 77.6%; with HT29 colon, 93.6%; with SNB-75 CNS, 74.2%; in the experiment on SNB-19 CNS it was 92.3%; in the experiment with U251 CNS, 85.6%; with PC-3 prostate, 69.9%. The growth in the experiment with SK-MEL-5 melanoma is 62.7%; in the experiment with UACC-62 melanoma it was 82.8%; in the experiment on LOX IMVI melanoma, 82.4%; in the experiment with SK-MEL-28 melanoma, 107%; with SK-MEL-2 melanoma, 108%; in the experiment on SN12C renal it was 95.4%. For the same molecule, the growth with UO-31 renal is 92.1%; with TK-10 renal it was 99.4%; with ACHN renal, 87.5%; with CAKI-1 renal, 77.9%; in the experiment on CCRF-CEM leukemia, 70.9%; with MOLT-4 leukemia, 66.6%.

On to `Cc1ccc(S(=O)(=O)N2C/C(=C\c3cc(F)cc(F)c3)C(=O)/C(=C/c3cc(F)cc(F)c3)C2)cc1`, for which the growth was -31.6% (active) in the experiment on HCT-15 colon; -48.7% (active) in the experiment with HT29 colon; -41.6% (active) in the experiment with SNB-75 CNS; -61.7% (active) in the experiment with SNB-19 CNS; -97.9% (active) with U251 CNS; -60.3% (active) in the experiment with PC-3 prostate. In addition, the growth with SK-MEL-5 melanoma is -59.6% (active); in the experiment on UACC-62 melanoma, -91.1% (active); with LOX IMVI melanoma it was -94.5% (active); in the experiment on SK-MEL-28 melanoma, -80.1% (active); with SK-MEL-2 melanoma, -25.9% (active); in the experiment with SN12C renal, -73.9% (active). For the same molecule, the growth was -90.5% (active) in the experiment with UO-31 renal; 8.08% (active) in the experiment on TK-10 renal; -91.4% (active) with ACHN renal; -7.75% (active) in the experiment with CAKI-1 renal; -25.7% (active) in the experiment with A498 renal; -9.43% (active) with CCRF-CEM leukemia. For the same molecule, the growth with MOLT-4 leukemia is -5.52% (active).

Regarding `O=c1oc2ccccc2cc1-c1csc(N=Nc2c(O)[nH]c3ccc(Cl)cc23)n1`, the growth in the experiment on HCT-15 colon is 99.5%; with HT29 colon, 101%; in the experiment with SNB-75 CNS, 93.3%; in the experiment on SNB-19 CNS, 99.2%; with U251 CNS it was 94.6%; in the experiment on PC-3 prostate, 100%. Further, the growth was 104% with SK-MEL-5 melanoma; 98.2% in the experiment on UACC-62 melanoma; 97.7% in the experiment on LOX IMVI melanoma; 103% in the experiment with SK-MEL-28 melanoma; 107% in the experiment on SK-MEL-2 melanoma; 103% with EKVX NSCLC. In addition, the growth with UO-31 renal is 98.2%; with ACHN renal it was 101%; in the experiment with CAKI-1 renal, 94.9%; with CCRF-CEM leukemia, 94.2%; in the experiment with MOLT-4 leukemia, 105%.

On to `CCOC(=O)c1cnn(CC(O)c2ccc(F)cc2)c1NC(=O)Nc1ccccc1F` (configuration not stated), for which the growth in the experiment with HCT-15 colon was 103%; with HT29 colon, 117%; in the experiment with SNB-75 CNS it was 82.2%; in the experiment on SNB-19 CNS, 98.3%; in the experiment on U251 CNS, 97.8%; with PC-3 prostate, 81.5%. The growth with SK-MEL-5 melanoma was 75.9%; in the experiment on UACC-62 melanoma, 73.8%; in the experiment with LOX IMVI melanoma, 101%; in the experiment with SK-MEL-28 melanoma, 101%; with SK-MEL-2 melanoma, 111%; with EKVX NSCLC it was 101%. The growth was 71.5% in the experiment with UO-31 renal; 103% in the experiment on TK-10 renal; 98.3% in the experiment on ACHN renal; 83.7% in the experiment with CAKI-1 renal; 91.8% in the experiment with MOLT-4 leukemia.

Regarding `O=C(C[Si](CC(=O)c1cccc(C(F)(F)F)c1)CC(=O)c1cccc(C(F)(F)F)c1)c1cccc(C(F)(F)F)c1`, the growth in the experiment on HCT-15 colon is 99.1%; in the experiment on HT29 colon, 62.8%; in the experiment on SNB-75 CNS, 90.8%; in the experiment with SNB-19 CNS, 101%; in the experiment with U251 CNS, 51.6%; in the experiment on PC-3 prostate, -14.7% (active). Besides, the growth in the experiment on SK-MEL-5 melanoma was 99.8%; in the experiment on UACC-62 melanoma, 66.7%; in the experiment on LOX IMVI melanoma, 73.2%; in the experiment with SK-MEL-28 melanoma it was 98.6%; in the experiment with SK-MEL-2 melanoma, 94.1%; in the experiment with EKVX NSCLC, 36.7%. Further, the growth with SN12C renal was 69.5%; in the experiment on UO-31 renal it was 31.4%; in the experiment on ACHN renal, 79.1%; in the experiment on CAKI-1 renal, 41.7%; with A498 renal it was 60.4%; in the experiment with MOLT-4 leukemia, -19.2% (active).

Consider `CCC(=O)Nc1nnc(Cc2ccc(OC)c(OC)c2)s1`, for which the growth in the experiment with HCT-15 colon was 31.7%; with HT29 colon, -46.9% (active); with SNB-75 CNS it was -83.3% (active); with SNB-19 CNS, 2.39% (active); in the experiment with U251 CNS it was -52.9% (active); with PC-3 prostate, 9.29% (active). The growth in the experiment with SK-MEL-5 melanoma was 46.6%; in the experiment on UACC-62 melanoma, -3.8% (active); in the experiment with LOX IMVI melanoma, 15.6%; in the experiment with SK-MEL-28 melanoma, -97.7% (active); in the experiment on SK-MEL-2 melanoma, -6.77% (active); in the experiment on SN12C renal, 2.77% (active). For the same molecule, the growth was 19.6% with UO-31 renal; -37.7% (active) in the experiment on TK-10 renal; 4.03% (active) in the experiment with ACHN renal; -33.6% (active) in the experiment with CAKI-1 renal; 85.2% with A498 renal; 38.3% with CCRF-CEM leukemia. For the same molecule, in the experiment with MOLT-4 leukemia, the growth is 48.9%.

Consider `Clc1ccc(C2=Nc3cccc4cccc(c34)N2)cc1Cl`, for which the growth is 70.2% with HCT-15 colon; 101% in the experiment on HT29 colon; 77.5% in the experiment on SNB-75 CNS; 70.3% in the experiment on SNB-19 CNS; 104% with U251 CNS; 65.8% with PC-3 prostate. The growth in the experiment on SK-MEL-5 melanoma was 91.6%; with UACC-62 melanoma, 109%; with LOX IMVI melanoma, 84%; in the experiment on SK-MEL-28 melanoma, 104%; in the experiment with SK-MEL-2 melanoma it was 96.2%; in the experiment on EKVX NSCLC it was 91.1%. The growth with UO-31 renal is 72.3%; in the experiment on TK-10 renal, 97.9%; in the experiment with ACHN renal, 94.7%; in the experiment with CCRF-CEM leukemia it was 67.4%.

On to `COc1ccc(/C=N/NC(=O)c2cnn3c2NC(c2ccccc2)C3)cc1OC1CCCC1` (configuration not stated), for which the growth in the experiment with HCT-15 colon is 70%; in the experiment with HT29 colon, 90.6%; with SNB-75 CNS, 84.3%; in the experiment with SNB-19 CNS it was 87.7%; in the experiment on U251 CNS, 83%; in the experiment on PC-3 prostate, 79.1%. Moreover, the growth is 78.8% in the experiment on SK-MEL-5 melanoma; 83% in the experiment with UACC-62 melanoma; 85.2% in the experiment on LOX IMVI melanoma; 108% in the experiment with SK-MEL-28 melanoma; 107% in the experiment with SK-MEL-2 melanoma; 90.7% with SN12C renal. Also, the growth with UO-31 renal was 80.1%; in the experiment with TK-10 renal it was 109%; with ACHN renal, 95.3%; in the experiment on CAKI-1 renal it was 77.8%; in the experiment on CCRF-CEM leukemia, 90.7%; in the experiment with MOLT-4 leukemia, 69.1%.

The values are drawn from PubChem BioAssay (NCI).
